From paper PMC4336329 (PLoS ONE, 2015)
Among all 310,000 compounds or so, about 14,000 (4.5%) showed an effect of 50% or more. Effects have a minus sign here. For the sample, strong results were picked, then their nearest neighbours and some compounds at random.

The compounds below were run against human ether-à-go-go-related gene (hERG) potassium channel (human, UniProt Q12809) (assay: primary screen, population patch clamp on CHO cells stably expressing hERG; higher = less effect of the substance).
human ether-à-go-go-related gene (hERG) potassium channel, sequence (Q12809 whole entry, looked up): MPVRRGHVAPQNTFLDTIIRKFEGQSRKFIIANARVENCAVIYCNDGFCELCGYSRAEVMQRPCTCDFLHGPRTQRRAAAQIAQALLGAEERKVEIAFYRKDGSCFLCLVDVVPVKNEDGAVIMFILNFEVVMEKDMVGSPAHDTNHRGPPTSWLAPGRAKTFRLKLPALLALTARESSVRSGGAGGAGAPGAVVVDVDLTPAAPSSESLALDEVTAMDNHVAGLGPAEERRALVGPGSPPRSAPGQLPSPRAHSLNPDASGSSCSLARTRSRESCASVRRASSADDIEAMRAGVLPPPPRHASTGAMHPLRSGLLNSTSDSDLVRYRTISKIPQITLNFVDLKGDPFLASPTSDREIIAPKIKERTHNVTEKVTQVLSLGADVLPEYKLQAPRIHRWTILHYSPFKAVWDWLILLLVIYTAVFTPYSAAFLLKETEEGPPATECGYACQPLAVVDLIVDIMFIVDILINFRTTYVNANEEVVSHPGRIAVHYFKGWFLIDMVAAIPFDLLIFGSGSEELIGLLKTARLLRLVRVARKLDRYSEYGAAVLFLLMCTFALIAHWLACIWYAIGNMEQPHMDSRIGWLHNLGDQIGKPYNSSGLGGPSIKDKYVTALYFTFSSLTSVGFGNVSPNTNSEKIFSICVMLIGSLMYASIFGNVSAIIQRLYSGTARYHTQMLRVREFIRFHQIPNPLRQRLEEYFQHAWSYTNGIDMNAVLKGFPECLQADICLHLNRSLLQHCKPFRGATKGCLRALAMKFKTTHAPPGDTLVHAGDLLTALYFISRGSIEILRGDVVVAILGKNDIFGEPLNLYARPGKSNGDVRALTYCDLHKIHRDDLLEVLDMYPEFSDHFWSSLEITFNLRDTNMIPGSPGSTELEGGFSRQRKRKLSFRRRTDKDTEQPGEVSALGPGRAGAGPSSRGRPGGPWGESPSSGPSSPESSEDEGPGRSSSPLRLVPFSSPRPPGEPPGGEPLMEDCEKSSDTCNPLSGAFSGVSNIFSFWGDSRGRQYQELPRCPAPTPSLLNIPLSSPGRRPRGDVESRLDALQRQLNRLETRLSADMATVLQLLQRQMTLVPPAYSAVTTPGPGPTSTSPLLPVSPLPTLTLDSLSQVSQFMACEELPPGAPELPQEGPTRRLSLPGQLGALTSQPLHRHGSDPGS
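Further: peak tail current of the secondary pulse compared with the same well before compound.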

Question: With `Cc1ccc2nc(C)c3c(c2c1)SCC3` as the compound, how does the “hERG current change (%, negative = inhibition) at 10uM” value read?
Answer: -27.4%

Question: For `Cn1nc(C(=O)N2CCOCC2)c([N+](=O)[O-])c1C(=O)N1CCOCC1`, which “hERG current change (%, negative = inhibition) at 10uM” value is on record?
Answer: -54.4%

Question: How did the “hERG current change (%, negative = inhibition) at 10uM” value turn out when `O=C(CSc1nc(=O)n(CCCN2CCOCC2)c2c1CCC2)Nc1ccc(F)cc1F` was run?
Answer: -41.8%

Question: Which “hERG current change (%, negative = inhibition) at 10uM” value does the source give for `O=C(c1noc2c1CCCC2)N1CCC(CO)(Cc2ccccc2Cl)CC1` here?
Answer: -22.9%

Question: `CCCCC(=Nc1ccc(N)cc1)C1=C(O)C(C(=O)OC)C(C)(C)CC1=O` (stereo not shown) was tested. Which “hERG current change (%, negative = inhibition) at 10uM” value did it give?
Answer: -1.62%

Question: For `O=C(/C=C\c1ccc2c(c1)OCO2)CC1(O)C(=O)Nc2ccccc21` (stereo not shown), which “hERG current change (%, negative = inhibition) at 10uM” value is on record?
Answer: -0.111%

Question: `Cn1ncc(Cl)c1C(=O)N/N=C/c1cccc(OC2CSC2)c1` was tested. Which “hERG current change (%, negative = inhibition) at 10uM” value did it give?
Answer: 8.77%

Question: For `Cc1ccc(Cl)cc1N1CCN(Cc2cc3c(cc2O)CCC3)CC1`, which “hERG current change (%, negative = inhibition) at 10uM” value is on record?
Answer: 4.92%

Question: `O=C(NCCN1CCN(C(=O)c2cccc(Br)c2)CC1)C(=O)NCc1ccccc1` was tested. Which “hERG current change (%, negative = inhibition) at 10uM” value did it give?
Answer: -70%

Question: How did the “hERG current change (%, negative = inhibition) at 10uM” value turn out when `NC(=O)C1CCN(c2oc(-c3ccc(F)cc3)nc2S(=O)(=O)c2ccccc2)CC1` was run?
Answer: -17.4%

Question: For `Cc1c(Cl)ccc(S(=O)(=O)Nc2cccnc2)c1Cl`, which “hERG current change (%, negative = inhibition) at 10uM” value is on record?
Answer: 13.6%

Question: Which “hERG current change (%, negative = inhibition) at 10uM” value does the source give for `CCCOc1ccc(S(=O)(=O)NCCN2CCOCC2)c2ccccc12` here?
Answer: -23.3%

Question: Which “hERG current change (%, negative = inhibition) at 10uM” value does the source give for `COc1ccc(S(=O)(=O)N(CC(=O)N2CCN(C)CC2)C2CCCCC2)cc1OC` here?
Answer: -7.66%

Question: How did the “hERG current change (%, negative = inhibition) at 10uM” value turn out when `CCOc1ccc2nc(N(CCCN(C)C)C(=O)c3ccc(S(=O)(=O)N4CCc5ccccc5C4)cc3)sc2c1.Cl` was run?
Answer: -1.08%

Question: Which “hERG current change (%, negative = inhibition) at 10uM” value does the source give for `Cc1ccc(/C=C(\C#N)C(=O)NCc2ccco2)o1` here?
Answer: 3.84%

Question: How did the “hERG current change (%, negative = inhibition) at 10uM” value turn out when `c1cncc(-c2nc(NCCCn3ccnc3)c3ccccc3n2)c1` was run?
Answer: -53.5%

Question: For `CCS(=O)(=O)Nc1ccc(C2=NN(C(=O)c3ccco3)C(c3cccc(F)c3)C2)cc1` (stereo not shown), which “hERG current change (%, negative = inhibition) at 10uM” value is on record?
Answer: -32.4%

Question: With `CNC(=O)c1ccc(NC(=O)/C=C/c2cccc(F)c2)cc1` as the compound, how does the “hERG current change (%, negative = inhibition) at 10uM” value read?
Answer: -18.3%

Question: `Cc1ccc(S(=O)(=O)N2CCN(C(=O)c3ccc(N4CCCC4)c([N+](=O)[O-])c3)CC2)cc1` was tested. Which “hERG current change (%, negative = inhibition) at 10uM” value did it give?
Answer: -18.1%

Question: With `C(=N\Nc1nc(N2CCCC2)nc(N2CCCC2)n1)/c1cccnc1` as the compound, how does the “hERG current change (%, negative = inhibition) at 10uM” value read?
Answer: 6.33%

Question: For `O=C(Nc1ccon1)C(Sc1ccccc1)c1ccccc1` (stereo not shown), which “hERG current change (%, negative = inhibition) at 10uM” value is on record?
Answer: -8.32%

Question: How did the “hERG current change (%, negative = inhibition) at 10uM” value turn out when `COc1ccc(CNC(=O)Cc2cccs2)cc1` was run?
Answer: 15%

Question: `CNC(=O)c1sc(-c2cccnc2)nc1C` was tested. Which “hERG current change (%, negative = inhibition) at 10uM” value did it give?
Answer: -34.7%

Question: For `Clc1ccc(-c2csc(N3CCc4ccccc4C3)n2)cc1`, which “hERG current change (%, negative = inhibition) at 10uM” value is on record?
Answer: 14.3%

Question: `CCN(CCC(=O)Nc1cc(OC)cc(OC)c1)Cc1ccccc1` was tested. Which “hERG current change (%, negative = inhibition) at 10uM” value did it give?
Answer: -65.1%

Question: For `CCn1cc(C2N3CC4(C)CN2CC(C)(C3)C4=O)c2ccccc21` (stereo not shown), which “hERG current change (%, negative = inhibition) at 10uM” value is on record?
Answer: 7.47%

Question: `CC1=C(C(=O)OCC(Cl)(Cl)Cl)N2C(=O)C(NC(=O)Cc3ccccc3)C2SC1` (stereo not shown) was tested. Which “hERG current change (%, negative = inhibition) at 10uM” value did it give?
Answer: 15.5%

Question: `Cc1ccc(OCCNCC(O)COc2ccccc2)cc1.O=C(O)C(=O)O` (stereo not shown) was tested. Which “hERG current change (%, negative = inhibition) at 10uM” value did it give?
Answer: -44.2%

Question: With `CCCNC(=O)CN(Cc1ccccc1F)S(=O)(=O)c1ccc(C)cc1` as the compound, how does the “hERG current change (%, negative = inhibition) at 10uM” value read?
Answer: -6.17%

Question: How did the “hERG current change (%, negative = inhibition) at 10uM” value turn out when `Br.C=CCn1c(=N)n(CC(=O)OCC)c2ccccc21` was run?
Answer: 5.36%

Question: How did the “hERG current change (%, negative = inhibition) at 10uM” value turn out when `Cn1c(N)c(N=Nc2ccc(S(N)(=O)=O)cc2)c(=O)n(C)c1=O` was run?
Answer: 27.6%

Question: `CC(=O)O[C@@H]1/C=C/[C@](C)(O)C[C@@H](C)C/C=C/[C@H]2[C@@H]3O[C@]3(C)[C@@H](C)[C@H]3[C@H](Cc4ccccc4)NC(=O)[C@@]312` was tested. Which “hERG current change (%, negative = inhibition) at 10uM” value did it give?
Answer: 16%

Question: `CC(C)(C)CC(=O)Nc1nnc(SCC(=O)NC2CCCCC2)s1` was tested. Which “hERG current change (%, negative = inhibition) at 10uM” value did it give?
Answer: -36.5%

Question: How did the “hERG current change (%, negative = inhibition) at 10uM” value turn out when `Fc1ccc(NCc2nnc(SCc3nnc(-c4ccccc4)o3)n2CC2CCCO2)cc1` (stereo not shown) was run?
Answer: -53.1%

Question: `O=C(N/N=C/c1cc([N+](=O)[O-])ccc1O)Nc1ccccc1` was tested. Which “hERG current change (%, negative = inhibition) at 10uM” value did it give?
Answer: 18.2%

Question: For `Cc1nc2cc(-c3ccccc3)nn2c(C)c1CCC(=O)NC(C)c1ccc2c(c1)OCCO2` (stereo not shown), which “hERG current change (%, negative = inhibition) at 10uM” value is on record?
Answer: -50.8%

Question: With `Cc1ccc(OCC(=O)Nc2ccc(C(=O)O)cc2NC(=O)COc2ccc(C)c(C)c2)cc1C` as the compound, how does the “hERG current change (%, negative = inhibition) at 10uM” value read?
Answer: 6.5%

Question: With `Cc1cc(C)c2c(CN3CCCCC3)cc(=O)oc2c1` as the compound, how does the “hERG current change (%, negative = inhibition) at 10uM” value read?
Answer: 10.7%

Question: How did the “hERG current change (%, negative = inhibition) at 10uM” value turn out when `O=C(c1ccc(-n2cnnn2)cc1)N1CCN(C(c2ccccc2)c2ccccc2)CC1` was run?
Answer: -64.7%

Question: Which “hERG current change (%, negative = inhibition) at 10uM” value does the source give for `CCN(CC(=O)Nc1cc(C)on1)CC(=O)Nc1ccccc1C(F)(F)F` here?
Answer: 13.7%

Question: With `O=C(C1CCCN(c2ncnc3c2nc2n3CCCCC2)C1)N1CCN(c2cccc(Cl)c2)CC1` (stereo not shown) as the compound, how does the “hERG current change (%, negative = inhibition) at 10uM” value read?
Answer: -72.8%

Question: `CCC(CC)C(=O)Nc1ccncc1` was tested. Which “hERG current change (%, negative = inhibition) at 10uM” value did it give?
Answer: 23.9%

Question: With `CC(C)(C)NCc1cccn1-c1sc2c(c1C#N)CCCC2` as the compound, how does the “hERG current change (%, negative = inhibition) at 10uM” value read?
Answer: -13.4%
